Laboratory results: PubChem BioAssay (NCATS)
Values joined by “and” are separate entries in the source; they are usually repeats but may differ in a detail not shown here. Equal entries are not always repeated. Results filed as inconclusive are left out. The source holds several records for some structures; these can differ, active in one and inactive in another. Active and inactive are the calls of the source. The call rests on the fitted dose curve.

These compounds were tested against Cytochrome P450 1A2 (Homo sapiens) (UniProt P05177) (assay: p450-cyp1a2 (AID 410;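 on activity change, negative = inhibition: -100% = full effect of reference inhibitor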)). Conditions: recombinant CYP1A2, luciferin-ME demethylation, luminescence; series mostly up to 57 µM; activity change, negative = inhibition: at the top concentration.
Description: The P450 gene superfamily is involved in metabolism and the clearance of xenobiotics. This assay used human CYP1A2 to measure the demethylation of luciferin 6' methyl ether (Luciferin-ME; Promega-Glo) to luciferin. The luciferin is then measured by luminescence after the addition of a luciferase detection regeant. Luciferin-ME concentration in the assay was equal to its Km for CYP1A2.
NCGC Assay Protocol Summary:
Two uL of enzyme and substrate mix (final concentrations: 20nM CYP1A2, 100uM Luciferin-ME, 100mM KPO4) were dispensed into a white, solid bottom 1536-well microtiter plate. 23nL of compound was transferred by a pin tool. The plate was incubated at room temperature for 10 min. Two uL of an NADPH regeneration solution (Promega supplied reagent) was dispensed and the reaction was allowed to continue for 60 min at room temperature. Then the reaction was stopped by reconstituted detection reagent. After another 20 min of incubation the plate was read on the ViewLux (Perkin Elmer) at 60 sec exposure and 2x2 binning. This protocol was carried out with Promega-Glo reagents and further information can be found at http://www.promega.com/tbs/tb325/tb325.pdf. Data were normalized to the to AC100 inhibition (57 uM furafylline).
Potency means the concentration at half of the fitted maximal effect.

Chain of Cytochrome P450 1A2 (Homo sapiens) (P05177 whole entry, looked up): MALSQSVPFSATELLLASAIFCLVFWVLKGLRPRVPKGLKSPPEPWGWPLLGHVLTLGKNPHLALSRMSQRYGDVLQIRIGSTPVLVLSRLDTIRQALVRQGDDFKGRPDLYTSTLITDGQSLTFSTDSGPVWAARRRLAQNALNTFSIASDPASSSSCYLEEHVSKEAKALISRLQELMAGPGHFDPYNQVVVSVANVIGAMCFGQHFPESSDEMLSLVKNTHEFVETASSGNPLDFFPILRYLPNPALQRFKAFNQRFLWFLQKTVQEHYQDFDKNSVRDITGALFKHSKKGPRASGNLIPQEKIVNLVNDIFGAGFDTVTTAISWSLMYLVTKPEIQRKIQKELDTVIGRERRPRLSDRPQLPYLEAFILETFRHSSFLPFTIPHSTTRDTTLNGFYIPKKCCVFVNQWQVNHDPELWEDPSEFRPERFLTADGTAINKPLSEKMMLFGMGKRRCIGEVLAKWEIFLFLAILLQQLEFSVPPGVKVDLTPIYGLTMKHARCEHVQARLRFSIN

| SMILES | activity change, negative = inhibition | Potency |
| --- | --- | --- |
| O=C1CCc2cc(OCCCCc3nnnn3C3CCCCC3)ccc2N1 | -5.3% (inactive) |  |
| CC(=O)Oc1ccccc1C(=O)O | -5.2% (inactive) |  |
| N[C@@H]1CONC1=O |  | inactive |
| CC(C)(Sc1ccc(CCN(CCCCC2CCCCC2)C(=O)NC2CCCCC2)cc1)C(=O)O | -3.6% (inactive) |  |
| Cc1ccc(N(CC2=NCCN2)c2cccc(O)c2)cc1 |  | inactive |
| NNCCc1ccccc1 |  | 3.16 µM (active) and 1 µM (active) |
| O=c1[nH]cnc2[nH]ncc12 | -0.2% (inactive) |  |
| Cc1ccc2c(c1)C(=O)[C@@]1(O)CCN(c3ccccc3)C1=N2 |  | 3.98 µM (active) |
| CC(C)C[C@H](NC(=O)[C@@H](O)[C@H](N)Cc1ccccc1)C(=O)O | -28% (inactive) |  |
| Clc1cccc(Cl)c1NC1=NCCN1 |  | inactive |
| CCCC(CCC)C(=O)O | -4.8% (inactive) |  |
| N=c1nc(N2CCCCC2)cc(N)n1O |  | inactive |
| O=c1n(CCCN2CCN(c3cccc(Cl)c3)CC2)nc2ccccn12 |  | inactive |
| CCOC(=O)C1=C[C@@]2(CC)CCCN3CCc4c(n1c1ccccc41)[C@H]32 |  | inactive and 39.8 µM (active) |
| NC(=O)c1cnccn1 | 1.6% (inactive) |  |
| C1COC(NC(C2CC2)C2CC2)=N1 |  | inactive |
| CCN(c1ccccc1)c1cc(NC)[n+](C)c(C)n1 |  | 31.6 µM (active) |
| Nc1ccc(S(=O)(=O)Nc2ccnn2-c2ccccc2)cc1 |  | inactive |
| Cc1oncc1C(=O)Nc1ccc(C(F)(F)F)cc1 |  | 631 nM (active) and 63.1 nM (active) |
| Cc1cc2c(C(C)C)c(O)c(O)c(C=O)c2c(O)c1-c1c(C)cc2c(C(C)C)c(O)c(O)c(C=O)c2c1O |  | 15.8 µM (active) |
| NC(N)=NC(=O)c1nc(Cl)c(N)nc1N |  | 12.6 µM (active) and 6.31 µM (active) |
| Nc1nc2c(ncn2COCCO)c(=O)[nH]1 |  | inactive |
